Source: PubChem BioAssay (Tox21)
Results filed as inconclusive are left out. The source made the active and inactive calls. Unless noted, calls come from the whole dose curve; as a rule, active = well fitted curve in the direction sought with a large enough effect in the repeat runs; inconclusive = weak or mixed curves; inactive = no such curve, though single readings can be large; an effect the other way counts as inactive or inconclusive.

What was measured:
[1] = qHTS assay to test for compound auto fluorescence at 535 nm (green) in HEK293 cells (AID 720680)
[2] = qHTS assay to test for compound auto fluorescence at 460 nm (blue) in HEK293 cell free culture (AID 720681)
Outline: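 Compounds were added to cell-free DMEM with 10% FBS and fluorescence read directly. The blue channel used 405 nm excitation and 460 nm emission, with triamterene as the reference fluorophore.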

[3] = qHTS assay to test for compound auto fluorescence at 535 nm (green) in HEK293 cell free culture (AID 720682)
Outline: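 Measurement is a direct plate read of green fluorescence (485 nm in, 535 nm out) after compound addition to serum-supplemented DMEM lacking cells, with fluorescein used to express intensities.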

[4] = qHTS assay to test for compound auto fluorescence at 590 nm (red) in HEK293 cell free culture (AID 720683)
Outline: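 Cell-free wells of DMEM with 10% FBS received compound, and intrinsic fluorescence was read at excitation/emission 540/590 nm. Values expressed as equivalence to Rose Bengal sodium.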

[5] = qHTS assay to test for compound auto fluorescence at 590 nm (red) in HepG2 cell free culture (AID 720684)
Outline: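 Auto fluorescence equivalency versus Rose Bengal sodium, red channel Ex/Em 540/590 nm; compounds in cell-free MEM/10% FBS; DMSO vehicle control.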

[6] = qHTS assay to test for compound auto fluorescence at 460 nm (blue) in HepG2 cell free culture (AID 720685)
Outline: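 Cell-free plates of MEM plus 10% FBS received 23 nL compound or DMSO vehicle; blue-channel (405/460 nm) intensity scored against triamterene as reference fluorophore.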

[7] = qHTS assay to test for compound auto fluorescence at 535 nm (green) in HepG2 cell free culture (AID 720686)
[8] = qHTS assay to test for compound auto fluorescence at 460 nm (blue) in HepG2 cells (AID 720687)
Outline: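 HepG2 cells in MEM with 10% FBS, attached overnight at 37 C, were exposed to compound or DMSO for 1 hr at 37 C, 5% CO2. Blue fluorescence was read at 405/460 nm, with triamterene as reference fluorophore.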

[9] = target: Glucocorticoid receptor (Homo sapiens) (UniProt P04150); experiment: qHTS assay to identify small molecule agonists of the glucocorticoid receptor (GR) signaling pathway (AID 720691; active = well fitted activation curve with a large enough effect in the signal ratio in the repeat runs, not every such curve was filed as active; the % refers to the signal ratio)
Chain of Glucocorticoid receptor (Homo sapiens) (P04150 whole entry, looked up): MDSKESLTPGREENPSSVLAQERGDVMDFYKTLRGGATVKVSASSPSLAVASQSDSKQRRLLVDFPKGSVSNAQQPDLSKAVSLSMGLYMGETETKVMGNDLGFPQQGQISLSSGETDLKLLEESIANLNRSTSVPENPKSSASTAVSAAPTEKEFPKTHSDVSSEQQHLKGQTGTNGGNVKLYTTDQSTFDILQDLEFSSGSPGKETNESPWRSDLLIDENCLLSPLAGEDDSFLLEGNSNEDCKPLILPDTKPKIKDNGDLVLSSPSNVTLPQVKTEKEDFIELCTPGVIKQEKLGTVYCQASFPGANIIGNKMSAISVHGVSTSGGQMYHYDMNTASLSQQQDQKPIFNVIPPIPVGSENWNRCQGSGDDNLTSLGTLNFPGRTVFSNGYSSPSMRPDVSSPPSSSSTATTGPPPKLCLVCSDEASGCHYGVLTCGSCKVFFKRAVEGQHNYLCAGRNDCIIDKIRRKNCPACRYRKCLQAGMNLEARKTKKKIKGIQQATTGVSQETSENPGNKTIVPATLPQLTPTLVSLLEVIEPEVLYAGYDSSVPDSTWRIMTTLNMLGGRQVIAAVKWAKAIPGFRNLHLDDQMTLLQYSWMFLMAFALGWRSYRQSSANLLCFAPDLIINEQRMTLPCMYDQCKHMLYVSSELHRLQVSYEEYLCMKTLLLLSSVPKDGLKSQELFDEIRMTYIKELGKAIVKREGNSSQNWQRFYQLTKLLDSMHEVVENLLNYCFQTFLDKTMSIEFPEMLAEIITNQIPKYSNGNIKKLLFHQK
Outline: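 Agonist-mode qHTS in HeLa cells stably expressing a glucocorticoid-response-element beta-lactamase reporter. Fluorescence intensity read with FRET substrate (2 h, room temperature) after 18 h compound treatment at 37 C.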

[10] = qHTS assay to identify small molecule antagonists of the glucocorticoid receptor (GR) signaling pathway - cell viability counter screen (AID 720693); note: nearly all actives have a fitted effect of over 55% in size
[11] = qHTS assay for identifying genotoxic compounds that show differential cytotoxicity against isogenic chicken DT40 cell lines with known DNA damage response pathways - wild type cell line (AID 743012); note: nearly all actives have a fitted effect of over 60% in size; note: potency is the fitted concentration of half-maximal effect
Outline: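 Viability by ATP luminescence (CellTiter-Glo, 30 min RT) after 40 h compound treatment at 37 C/5% CO2, using 300 parental DNA repair-proficient DT40 cells per well.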

[12] = qHTS assay for identifying genotoxic compounds that show differential cytotoxicity against isogenic chicken DT40 cell lines with known DNA damage response pathways - Rev3 mutant cell line (AID 743014); note: nearly all actives have a fitted effect of over 55% in size; note: potency is the fitted concentration of half-maximal effect
[13] = qHTS assay to identify small molecule antagonists of the androgen receptor (AR) signaling pathway - cell viability counter screen (AID 743033; note: nearly all actives have a fitted effect of over 45% in size)
[14] = qHTS assay to identify small molecule antagonists of the androgen receptor (AR) signaling pathway using the MDA cell line - cell viability counter screen (AID 743041; note: nearly all actives have a fitted effect of over 45% in size)
Outline: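 Compound exposure lasted 16 h at 37C in MDA-kb2 AR-luc cells stimulated with R1881. Protease-based CellTiter-Fluor reagent was applied for the final 30 min and fluorescence measured.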

[15] = target: Glucocorticoid receptor (Homo sapiens) (UniProt P04150); experiment: qHTS assay to identify small molecule antagonists of the glucocorticoid receptor (GR) signaling pathway (AID 720692; active = well fitted inhibition curve with a large enough effect in the signal ratio in the repeat runs, not every such curve was filed as active; the % refers to the signal ratio)
Outline: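 Inhibition of dexamethasone-driven (5 nM final) beta-lactamase expression was measured in GRE-reporter HeLa cells over 18 h at 37C. Fluorescence was read after 2 h with the B/G FRET substrate at room temperature.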

[16] = qHTS assay for identifying genotoxic compounds that show differential cytotoxicity against isogenic chicken DT40 cell lines with known DNA damage response pathways - Rad54/Ku70 mutant cell line (AID 743015); note: nearly all actives have a fitted effect of over 60% in size; note: potency is the fitted concentration of half-maximal effect
[17] = target: Androgen receptor (Homo sapiens) (UniProt P10275); experiment: qHTS assay to identify small molecule agonists of the androgen receptor (AR) signaling pathway (AID 743036; active = well fitted activation curve with a large enough effect in the signal ratio in the repeat runs, with a control signal flat, not every such curve was filed as active; the % refers to the signal ratio)
Chain of Androgen receptor (Homo sapiens) (P10275 whole entry, looked up): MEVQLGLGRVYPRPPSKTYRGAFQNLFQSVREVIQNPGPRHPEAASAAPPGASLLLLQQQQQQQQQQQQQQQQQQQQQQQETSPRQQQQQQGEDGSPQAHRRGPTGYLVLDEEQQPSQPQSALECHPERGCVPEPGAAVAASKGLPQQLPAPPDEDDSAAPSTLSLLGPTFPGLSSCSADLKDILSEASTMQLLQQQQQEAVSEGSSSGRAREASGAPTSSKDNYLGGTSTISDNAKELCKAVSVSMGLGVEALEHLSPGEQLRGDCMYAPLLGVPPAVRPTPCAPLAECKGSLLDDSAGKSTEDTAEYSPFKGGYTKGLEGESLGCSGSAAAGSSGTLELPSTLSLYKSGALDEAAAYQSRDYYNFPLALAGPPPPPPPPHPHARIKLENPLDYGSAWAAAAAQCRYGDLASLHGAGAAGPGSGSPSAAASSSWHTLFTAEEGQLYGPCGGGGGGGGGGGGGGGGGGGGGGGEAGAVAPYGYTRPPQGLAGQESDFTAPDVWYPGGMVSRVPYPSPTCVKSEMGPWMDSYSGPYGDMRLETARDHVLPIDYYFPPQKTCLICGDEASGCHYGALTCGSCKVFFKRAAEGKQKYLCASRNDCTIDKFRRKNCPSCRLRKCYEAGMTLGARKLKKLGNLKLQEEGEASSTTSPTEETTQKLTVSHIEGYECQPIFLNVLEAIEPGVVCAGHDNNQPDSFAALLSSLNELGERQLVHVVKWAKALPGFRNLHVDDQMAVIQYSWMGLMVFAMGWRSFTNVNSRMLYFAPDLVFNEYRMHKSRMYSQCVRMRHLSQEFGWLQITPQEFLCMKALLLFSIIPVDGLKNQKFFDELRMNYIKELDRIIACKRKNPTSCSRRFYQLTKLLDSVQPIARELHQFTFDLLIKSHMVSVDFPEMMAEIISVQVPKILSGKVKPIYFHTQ
Outline: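 Beta-lactamase under UAS control, stably integrated in HEK293 GripTite cells, reports receptor activation. After 16 h compound treatment, cells received FRET substrate for 2 h at room temperature before fluorescence reading.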

[18] = target: Androgen receptor (Homo sapiens) (UniProt P10275); experiment: qHTS assay to identify small molecule agonists of the androgen receptor (AR) signaling pathway using the MDA cell line (AID 743040; note: nearly all actives have a fitted effect of over 20% in size)
Outline: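 Testing was done with the MDA-kb2 AR-luc line, a human breast carcinoma stably transfected with MMTV-luciferase containing AR and GR response elements. Cells were exposed 16 h at 37C before ONE-Glo luminescence detection.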

[19] = target: Androgen receptor (Homo sapiens) (UniProt P10275); experiment: qHTS assay to identify small molecule antagonists of the androgen receptor (AR) signaling pathway using the MDA cell line (AID 743042; note: nearly all actives have a fitted effect of over 55% in size)
Outline: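 MDA-kb2 breast carcinoma cells carrying MMTV-luciferase (AR/GR responsive) were co-treated with compounds and the agonist R1881 for 16 h at 37C. Inhibition read as ONE-Glo luminescence; CellTiter-Fluor fluorescence measured in parallel for cytotoxicity.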

[20] = target: Androgen receptor (Homo sapiens) (UniProt P10275); experiment: qHTS assay to identify small molecule antagonists of the androgen receptor (AR) signaling pathway (AID 743035; active = well fitted inhibition curve with a large enough effect in the signal ratio in the repeat runs, not every such curve was filed as active; the % refers to the signal ratio)
Outline: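 Antagonist mode: AR-bla HEK293 cells co-treated with test compounds and agonist R1881 for 16 h at 37C, 5% CO2. Beta-lactamase activity read as FRET fluorescence after 2 h room-temperature substrate loading.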
% is set by controls: 0 for no effect and ±100 for the full control effect.

Cc1cc(CC(=O)O)c(C)n1-c1ccc(Cl)cc1
active: Potency [11] 26.6 µM | Potency [12] 33.5 µM
inactive: outcome [1] | Potency [2] | outcome [3] | outcome [4] | outcome [5] | Potency [6] | outcome [7] | Potency [8] | Potency [9] | Potency [10] | Potency [13] | Potency [14]

CN(C)CC/C=C1\c2ccccc2COc2ccccc21
inactive: outcome [1] | Potency [2] | outcome [3] | outcome [4] | outcome [5] | Potency [6] | outcome [7] | Potency [8] | Potency [9] | Potency [15] | Potency [10] | outcome [17] | Potency [18] | Potency [14] | Potency [19]
active: Potency [11] 29.8 µM | Potency [16] 29.8 µM

CC(=O)N(O)CCCCCNC(=O)CCC(=O)N(O)CCCCCNC(=O)CCC(=O)N(O)CCCCCN
inactive: fluorescence, % of fluorescein [1] 0.127% [at 18.6 µM] | fluorescence, % of fluorescent control [2] 0.0573% [at 18.6 µM] | activity change [3] 0.033% [at 18.6 µM] | fluorescence, % of fluorescent control [4] -0.0386% [at 18.6 µM] | fluorescence, % of Rose Bengal [5] -0.352% [at 18.6 µM] | fluorescence, % of fluorescent control [6] 0.0393% [at 18.6 µM] | fluorescence, % of fluorescein control [7] 0.169% [at 18.6 µM] | fluorescence, % of fluorescent control [8] 0.041% [at 18.6 µM] | Potency [9] | Potency [15] | Potency [10] | Potency [16] | Potency [13] | outcome [17] | Potency [18] | Potency [14]

N=C(N=C(N)N)N1CCOCC1
inactive: fluorescence, % of fluorescein [1] -0.0392% [at 18.6 µM] | fluorescence, % of fluorescent control [2] 0.0143% [at 18.6 µM] | activity change [3] -0.0209% [at 18.6 µM] | fluorescence, % of fluorescent control [4] 0.292% [at 18.6 µM] | fluorescence, % of Rose Bengal [5] 0.0286% [at 18.6 µM] | fluorescence, % of fluorescent control [6] 0.021% [at 18.6 µM] | fluorescence, % of fluorescein control [7] -0.0914% [at 18.6 µM] | fluorescence, % of fluorescent control [8] 0.133% [at 18.6 µM] | Potency [9] | Potency [15] | Potency [10] | Potency [11] | Potency [16] | Potency [13] | Potency [14]

CC(C)c1ccc2c(C(C)C)cc(C(C)C)c(S(=O)(=O)O)c2c1
inactive: outcome [1] | Potency [2] | outcome [3] | outcome [4] | outcome [5] | Potency [6] | outcome [7] | Potency [8] | Potency [9] | Potency [10] | Potency [12] | Potency [16] | Potency [13] | Potency [20] | Potency [18] | Potency [14] | Potency [19]

Cc1ccc(O)c([C@H](CCN(C(C)C)C(C)C)c2ccccc2)c1
active: Potency [11] 26.6 µM
inactive: outcome [1] | Potency [2] | outcome [3] | outcome [4] | outcome [5] | Potency [6] | outcome [7] | Potency [8] | Potency [9] | Potency [10] | Potency [13] | Potency [14]

CCN(CC)CCOC(=O)C1(c2ccccc2)CCCC1
inactive: outcome [1] | Potency [2] | outcome [3] | outcome [4] | outcome [5] | Potency [6] | outcome [7] | Potency [8] | Potency [9] | Potency [15] | Potency [10] | Potency [13] | Potency [20] | outcome [17] | Potency [18] | Potency [14] | Potency [19]
active: Potency [11] 26.6 µM | Potency [16] 23.7 µM

Cc1cccc(Oc2ccccc2)c1
inactive: outcome [1] | Potency [2] | outcome [3] | outcome [4] | outcome [5] | Potency [6] | outcome [7] | Potency [8] | Potency [9] | Potency [15] | Potency [11] | Potency [12] | Potency [16] | Potency [13] | Potency [14]
